Inconclusive results are not listed. Activity calls are given as the source filed them. Unless noted, how the calls were made is not given here.
Key:
[1] = qHTS Assay for Identifying Gametocytocidal Compounds (AID 743244; active means well fitted curve in the direction sought with a large enough effect; an effect the other way counts as inactive or inconclusive; further: potency means the concentration at half of the fitted maximal effect;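 on max response: on the % scale 0 is the no-effect control and ±100 the full control effect; actives lower the fluorescent signal which means gametocytes are killed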); conditions: P. falciparum 3D7 stage III-V gametocytes, alamarBlue, 72 h; max response: stronger effect = lower value
Procedure, shortened: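 Fluorescence at Ex 525/Em 598 nm, recorded 24 h after alamarBlue addition, reports residual metabolic activity of 3D7 gametocytes (stages III–V) following 72 h compound exposure at 37 °C, 5% CO2.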

[2] = qHTS profiling for inhibitors of Plasmodium falciparum (3D7) proliferation (AID 743322);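 further: infected erythrocytes exposed to compound for 72 h before lysis; 100% = DMSO vehicle wells and 0% = 0.29 µM artemisinin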; conditions: P. falciparum 3D7 proliferation; at 28.7 µM (top of the series)
Procedure, shortened: (§1)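 Erythrocytes infected with P. falciparum (0.3% parasitemia, 2.5% hematocrit) incubated with compounds 72 h at 37 C, 5% CO2. Lysis with saponin/Triton buffer containing SYBR Green I, overnight at room temperature in the dark; DNA fluorescence (485/535 nm) normalised to 0.29 uM artemisinin and DMSO.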

[3] = qHTS profiling for inhibitors of Plasmodium falciparum (DD2) proliferation (AID 743323); conditions: lower = more inhibition; at 28.7 µM (top of the series)
Procedure, shortened: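 P. falciparum Dd2-infected erythrocytes (0.3% parasitemia, 2.5% hematocrit) exposed 72 h at 37 C, 5% CO2. Lysis with SYBR Green, overnight at room temperature, fluorescence 485/535 nm; normalized to 0.29 uM artemisinin and DMSO.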

[4] = qHTS profiling of the MIPE4 collection as inhibitors of Plasmodium falciparum (3D7) proliferation (AID 743344);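 further: scaled between DMSO vehicle wells and 0.29 µM artemisinin as full inhibition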; conditions: P. falciparum 3D7 in erythrocytes, SYBR Green DNA fluorescence, 72 h; at 28.5 µM (top of the series) unless noted
Procedure, shortened: as §1

[5] = qHTS profiling of the MIPE4 collection as inhibitors of Plasmodium falciparum (DD2) proliferation (AID 743345); conditions: P. falciparum Dd2 in erythrocytes, SYBR Green DNA, 72 h; at 28.5 µM (top of the series) unless noted
Procedure, shortened: as §1

[6] = qHTS profiling of the MIPE4 collection as inhibitors of Plasmodium falciparum (DD2) proliferation (Rep 2) (AID 743346); conditions: P. falciparum Dd2 in erythrocytes, SYBR Green DNA, 72 h; at 28.5 µM (top of the series) unless noted
Procedure, shortened: as §1

[7] = qHTS profiling of the MIPE4 collection as inhibitors of Plasmodium falciparum (HB3) proliferation (AID 743347);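 further: plate controls were DMSO vehicle wells for no effect and artemisinin wells for full effect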; conditions: P. falciparum HB3 in erythrocytes, SYBR Green DNA, 72 h; at 28.5 µM (top of the series) unless noted
Procedure, shortened: as §1

[8] = High-throughput drug toxicity screening in the BPDCN cell line Gen2.2 (AID 1224824); conditions: Gen2.2 BPDCN cells; at 45.8 µM (top of the series) unless noted;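 further: cells exposed to compounds for 48 h before reading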
Procedure, shortened: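 Gen2.2, 500 cells/well, phenol red-free RPMI/10% FBS/Pen-Strep; 48 h cpd, 37 °C/5% CO2; CTG lum, 15 min RT. Norm: DMSO = 100%, bortezomib 9.2 uM final = 0%.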

[9] = High-throughput drug toxicity screening in the BPDCN cell line Cal-1 (AID 1224825); conditions: Cal-1 BPDCN cell viability, qHTS; at 45.8 µM (top of the series) unless noted
Procedure, shortened: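 Exponentially growing Cal-1 cells, 500 per well in phenol red-free RPMI with 10% FBS, were exposed to compounds for 48 h at 37 °C, 5% CO2. Viability was read by CellTiter-Glo luminescence and normalised to DMSO (100%) and 9.2 uM bortezomib (0%).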

[10] = qHTS assay for measurement of the activity of small molecule inhibitors on Zika virus induced Caspase-3 activity in human iPSC derived neural progenitor cells (hNPCs) (AID 1224857; active means well fitted curve in the direction sought with a large enough effect; an effect the other way counts as inactive or inconclusive; further: % of control where 0% means no effect; nearly all actives have a fitted effect of over 65% in size)
Procedure, shortened: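 Zika virus (2 FFU/cell) infection of human iPSC-derived NPCs, 6 h, following 1 h compound preincubation. Read-out: Caspase-Glo 3/7 luminescence.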

[11] = qHTS profiling for inhibitors of Plasmodium falciparum (HB3) proliferation (AID 743324; active means well fitted curve in the direction sought with a large enough effect; an effect the other way counts as inactive or inconclusive;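 further: 100% = DMSO vehicle wells and 0% = artemisinin-treated control wells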); conditions: Plasmodium falciparum HB3 blood-stage proliferation; at 28.7 µM (top of the series)
Procedure, shortened: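 P. falciparum HB3 grown in erythrocytes (0.3% parasitemia, 2.5% hematocrit final) with compound for 72 h at 37 C, 5% CO2. Parasite DNA detected by SYBR Green after saponin/triton lysis overnight; normalized to 0.29 uM artemisinin and DMSO.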

SMILES | max response [1] | remaining parasite growth % (stronger effect = lower value) [2] [%] | activity, percent of control [3] [%] | parasite growth, % of DMSO control [4] [%] | parasite growth remaining, % of DMSO control (lower = more inhibition) [5] [%] | parasite growth, % of control (lower = inhibition) [6] [%] | growth, % of control [7] [%] | cell viability, % of control (lower = more cytotoxic) [8] [%] | viability (% of control) [9] [%] | Potency [10] | remaining proliferation (% of control), lower = more inhibition [11] [%] | Potency [1]
Nc1ccccc1NC(=O)c1ccc(CNC(=O)OCc2cccnc2)cc1 | -2.71% (inactive) | 99.2 | 92.8 | 25.3 | 31.3 | 25.4 | 7.7 | 2.59 | 5.69 | inactive |  | 
C=C1C(=CC=C2CCCC3(C)[C@@H]([C@H](C)C=CC=CC(O)(CC)CC)CC[C@@H]23)C[C@@H](O)C[C@@H]1O (stereo partly specified) | -8.25% (inactive) | 65.1 | 71.5 |  | 83.6 | 12.7 | 15 | 17.9 | 6.44 | inactive | 20.6 | 
COc1cc2c(Nc3ccc(NC(=O)c4ccccc4)cc3)ncnc2cc1OCCCN1CCOCC1 | -17.9% (inactive) | 2.34 | 15.5 | 10.3 |  | 30 | 8.34 | 4.68 | 2.4 | inactive | 3.78 | 
COc1ccc(C=Cc2cc(OC)c(OC)c(OC)c2)cc1O | 18.2% (inactive) | 92 | 104 |  |  | 44 | 22.3 | 10.8 | 8.52 | inactive | 84.7 | 
C=CC(=O)Nc1cc2c(Nc3ccc(F)c(Cl)c3)ncnc2cc1C#CC(C)(C)N1CCN(C)CC1 |  | -1.21 | -0.164 | 9.4 | 8.69 | 18 | 4.67 | 6.93 | 1.87 | inactive | -0.161 | 18.7 µM (active)
COc1cc(C(C)C)c2c(c1)S(=O)(=O)N(COc1cc(=O)n3cccc(OCCN4CCCCC4)c3n1)C2=O | -3.11% (inactive) | 105 | 94.1 | 101 |  | 114 | 107 | 3.67 | 10.9 | inactive | 89.5 | 
C=CCn1c(=O)c2cnc(Nc3ccc(N4CCN(C)CC4)cc3)nc2n1-c1cccc(C(C)(C)O)n1 |  | 11.1 | 6.29 | 13.4 |  | 21.2 | 16.5 | 169 | 16.4 | inactive |  | 3.32 µM (active)
COc1cccc2nc(-c3cccs3)nc(NN3C(=O)C=C(C)C3=O)c12 | 19.8% (inactive) | 92.8 | 81.6 | 27.1 | 90.8 | 18.1 | 6.3 | 4.3 | 3.16 | inactive | 87.8 | 
Nc1cc(C(F)(F)F)c(-c2cc(N3CCOCC3)nc(N3CCOCC3)n2)cn1 | -15.2% (inactive) | 90.8 | 69.9 | 19.5 | 94 | 41.5 | 18.9 | 9.37 | 11.1 | inactive | 58.8 | 

From PubChem BioAssay (NCATS)
